Luciferase inh: inhibitors of firefly luciferase | Potency, µM (highest dose often 57.1 µM), actives largely listed as inhibitors | purified firefly luciferase, luminescence, 8 min | P08659 | 2.2% of 72,000 active; also: nearly all actives have a fitted effect of over 40% in size
Target sequence (P08659 whole entry, looked up): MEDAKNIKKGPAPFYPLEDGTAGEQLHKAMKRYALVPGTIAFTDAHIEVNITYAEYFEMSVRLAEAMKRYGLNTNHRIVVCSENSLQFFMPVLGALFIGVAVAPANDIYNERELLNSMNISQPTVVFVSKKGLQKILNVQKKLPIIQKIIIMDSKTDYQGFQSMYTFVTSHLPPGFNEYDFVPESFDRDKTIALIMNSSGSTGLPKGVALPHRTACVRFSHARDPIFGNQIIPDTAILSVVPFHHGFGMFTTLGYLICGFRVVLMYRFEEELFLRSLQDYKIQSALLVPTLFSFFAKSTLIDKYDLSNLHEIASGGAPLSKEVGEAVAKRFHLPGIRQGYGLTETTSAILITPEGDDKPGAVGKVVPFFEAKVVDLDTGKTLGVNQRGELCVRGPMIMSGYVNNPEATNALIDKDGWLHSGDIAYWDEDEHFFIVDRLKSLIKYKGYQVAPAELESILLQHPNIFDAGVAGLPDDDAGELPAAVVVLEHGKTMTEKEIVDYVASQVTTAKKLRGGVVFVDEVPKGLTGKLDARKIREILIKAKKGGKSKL
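Compounds were tested as concentration series (qHTS) against purified P. pyralis luciferase with luciferin and 10 uM ATP in 50 mM imidazole pH 7.2, 50 mM KCl, 7 mM MgCl2, 0.01% Tween 20, 0.05% BSA. Luminescence was read after 8 min at ambient temperature.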
p53ts 32C tox: p53ts cell cytotoxicity, permissive temperature | 0.93% of 130,000 active | H1299-p53A138V at 32C, ATP luminescence viability, 24 h | Potency, µM (top dose mostly 46.1 µM), actives largely listed as cytotoxic | AID 924; also: nearly all actives have a fitted effect of over 55% in size
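ATP-content luminescence (ATPlite) read-out after 24 h compound exposure at 32C in H1299-p53A138V cells (600/well). Tested up to 46 uM. Normalized to DMSO (0%) and 100 uM tamoxifen (100% killing); Hill-fit AC50.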
p53ts 39C kill: kills p53ts cells at the nonpermissive temperature; 1.5% of 130,000 active; H1299-p53A138V viability at 39C, ATP luminescence, 24 h; AID 902; Potency, µM (titrated, usually from 46.1 µM), actives largely listed as cytotoxic; also: nearly all actives have a fitted effect of over 55% in size
Of the large screens only hits and unclear results are named; the others gave an inactive call. Most compounds without a hit are left out; they make up all but 2.6% or so of the library. Calls follow the shape of the dose curve; as a rule, active = well fitted curve in the direction sought with a large enough effect; inconclusive = small, poorly fitted or top-dose-only effect, or another doubt; inactive = no such curve, though single readings can be large; an effect the other way counts as inactive or inconclusive.

CCCCN1C(=O)/C(=C2\SC(N3CCCCC3)=NC2=O)c2ccccc21	Luciferase inh 7.94µM, p53ts 32C tox 12.6µM, p53ts 39C kill 15.8µM
O=C(Nc1nnc(-c2ccco2)s1)c1ccccc1	p53ts 32C tox inconclusive, p53ts 39C kill inconclusive
O=C(Nc1ccccc1)Nc1cccc2cccnc12	Luciferase inh 20µM
CCCc1c(C)c2ccc(O)c(CN3CCN(c4ccc(F)cc4)CC3)c2oc1=O	none (no result: Luciferase inh)
Cc1cc(C(=O)Nc2cccc(O)c2)c(C)o1	none
O=C(CN1C(=O)CCC1=O)Nc1nc(-c2ccccn2)cs1	none
Cc1cc(C)cc(-n2c(C)cc(C(=O)C(=O)Nc3ccccc3F)c2C)c1	none (no result: Luciferase inh)
O=C(Nc1ccc(F)c(F)c1)c1cc(S(=O)(=O)NCc2ccc3c(c2)OCO3)ccc1F	none (no result: Luciferase inh)
O=C(NCCN1C(=O)C2C3C=CC(C3)C2C1=O)Nc1ccc(Br)cc1 (centres undefined)	Luciferase inh 16µM
Cc1cc(C)n(-c2nc3ccccc3nc2Nc2cccc(C(F)(F)F)c2)n1	none (no result: Luciferase inh)
Cc1noc(Cn2c(=O)c3ccccc3n(CC(=O)Nc3ccc(C(C)C)cc3)c2=O)n1	none (no result: Luciferase inh)
CCc1ccc(C(=O)c2cn(Cc3ccccc3)c3cc(OC)c(OC)cc3c2=O)cc1	p53ts 39C kill inconclusive (no result: Luciferase inh)
CC1=CC(=C2C(=O)c3ccccc3C2=O)C=C(C)N1Cc1ccco1	Luciferase inh 12.6µM, p53ts 32C tox inconclusive, p53ts 39C kill inconclusive
CN(C(=O)COc1ccccc1)c1nnc(-c2cccnc2)s1	none
COc1ccc(Nc2nc(N)c3cc(OC)c(OC)cc3n2)cc1	p53ts 32C tox inconclusive, p53ts 39C kill 13µM (no result: Luciferase inh)
Cn1c(C(=O)Nc2cccc(Cl)c2)cc2c(=O)n(C)c3ccccc3c21	none (no result: Luciferase inh)
COc1cccc2oc(-c3ccccc3)cc(=O)c12	p53ts 32C tox 10µM, p53ts 39C kill 7.9µM (no result: Luciferase inh)
CCN(C(=O)Cn1c(=O)oc2cc(Cl)ccc21)c1cccc(C(F)(F)F)c1	none (no result: Luciferase inh)
Fc1ccccc1OCCSc1nnnn1-c1ccccc1	Luciferase inh 15.8µM
CC(C)Oc1ccc(C(=O)Nc2ccc(N(C)C)cc2)cc1	Luciferase inh 3.2µM, p53ts 32C tox inconclusive, p53ts 39C kill inconclusive
CC(C)c1cc(C(=O)Nc2cc(Cl)ccc2O)no1	Luciferase inh 16µM, p53ts 39C kill inconclusive
O=C(Nc1nc(-c2nc3ccccc3s2)cs1)c1ccco1	none
CCOC(=O)COc1ccc(C(=O)c2ccccc2)c(O)c1	none
O=C(Nc1nc(=O)c2ccccc2s1)c1ccc(F)cc1	none (no result: Luciferase inh)
CCc1ccccc1N(C)C(=O)Cc1c(C(=O)O)c(C)cn1C	none (no result: Luciferase inh)
CCCCCCCNS(=O)(=O)c1cccc2c(Cl)cccc12	p53ts 39C kill inconclusive
Cc1cc(C(=O)Nc2ccc3c(c2)OCCO3)c(C)o1	Luciferase inh 16µM, p53ts 32C tox 16µM, p53ts 39C kill 13µM
Cc1ccc(C2C(C(N)=S)=C(N)OC3=C2C(=O)CC(C)(C)C3)cc1 (centres undefined)	none (no result: Luciferase inh)
CN(C)c1ccc(C(CNS(=O)(=O)c2ccc(F)cc2)N2CCc3ccccc32)cc1 (centres undefined)	none (no result: Luciferase inh)
CCOc1ccc(NC(=O)CSc2oc(-c3cccs3)nc2S(=O)(=O)c2ccc(Cl)cc2)cc1	p53ts 39C kill 12.6µM (no result: Luciferase inh)
CC(C)c1ccc(-c2noc(SCC(=O)N3CCCCC3)n2)cc1	p53ts 32C tox 13µM, p53ts 39C kill 16µM (no result: Luciferase inh)
Cc1ccc(CNC(=O)c2c(-c3ccc(Br)cc3)noc2C)o1	none (no result: Luciferase inh)
CCCCN(C(=O)NC(=O)Nc1nc2ccc(OC)cc2s1)S(C)(=O)=O	Luciferase inh 20µM, p53ts 32C tox 13µM, p53ts 39C kill inconclusive
COc1ccc(Cc2n[nH]c(=O)c3ccccc23)cc1OC	none
CCOc1ccc2nc(NC(=O)c3ccoc3C)sc2c1	Luciferase inh 1.6µM, p53ts 32C tox inconclusive, p53ts 39C kill inconclusive
O=C(Nc1ccccc1C(=O)OCc1cc(=O)n2c3c(sc2n1)CCCC3)c1cccc(Cl)c1	none (no result: Luciferase inh)
CC(C)(C)c1ccc(O)c(N)c1	none (no result: p53ts 32C tox, p53ts 39C kill)
Cc1ccc(S(=O)(=O)C(CNC(=O)c2ccccc2F)c2cccs2)cc1 (centres undefined)	none (no result: Luciferase inh)
CN1CCN(CCCN2c3ccccc3Sc3ccc(S(=O)(=O)N(C)C)cc32)CC1	none
O=c1c2ccccc2sn1-c1cc(S(=O)(=O)N2CCOCC2)ccc1N1CCOCC1	Luciferase inh 13µM
c1ccc(CN2CCN(c3nc4ccccc4n4cnnc34)CC2)cc1	none
CCOc1ccc2nc3sc(C(=O)N4CCN(C)CC4)c(N)c3cc2c1	none
Cc1c(C(=O)OCCOc2ccccc2)[nH]c2c1C(=O)CCC2	Luciferase inh 10µM
COc1ccc(-n2c(=O)c3ccccc3n(CC(=O)NCCc3ccc(OC)c(OC)c3)c2=O)cc1	none (no result: Luciferase inh)
CC1CCC2C(=O)N3C(CCC(C)C3c3ccc(-c4ccco4)cc3)C(=O)N2C1c1ccc(-c2ccco2)cc1 (centres undefined)	none (no result: Luciferase inh)
Cc1cc(NC(=O)c2ccc3c(c2)N(Cc2cccc(Cl)c2)C(=O)c2ccccc2S3(=O)=O)ccc1Br	none (no result: Luciferase inh)
Cc1cccc(-c2nnc(-c3ccc(N)cc3)o2)c1	Luciferase inh 13µM, p53ts 32C tox inconclusive, p53ts 39C kill inconclusive
Cc1ccc2nc(/C(C#N)=C/c3cccc(Br)c3)[nH]c2c1	p53ts 32C tox inconclusive (no result: Luciferase inh)
Cc1ccccc1CCNC(=O)c1ccc2c(c1)nc1n2CCCCC1	p53ts 32C tox 1.58µM, p53ts 39C kill 1µM (no result: Luciferase inh)
CCn1c(NC(C)=O)nc2ccccc21	none (no result: Luciferase inh)
Cc1ccc(NC(=O)CCc2c(C)nn(-c3ccc(N4CCCCC4)nn3)c2C)cc1F	p53ts 32C tox inconclusive, p53ts 39C kill 13µM (no result: Luciferase inh)
COc1ccc(C(=O)NCC(C)C)c(OC)c1	none (no result: Luciferase inh)
CCOc1ccccc1NC(=O)Cn1c(=O)n(Cc2ccc(OC)cc2)c(=O)c2oc3ccccc3c21	none (no result: Luciferase inh)
Cc1ccc(NC(=O)c2cc(S(=O)(=O)NC3CCCCCC3)ccc2F)cc1F	p53ts 32C tox inconclusive (no result: Luciferase inh)
O=C(Nc1sc2c(c1C(=O)O)CCCC2)c1cccs1	none
CCCC(=O)Nc1ccc2nn(-c3ccc(CC)cc3)nc2c1	p53ts 39C kill 10µM (no result: Luciferase inh)
COc1ccc(C(=O)C(CN2CCOCC2)c2ccccc2)cc1F (centres undefined)	p53ts 32C tox inconclusive, p53ts 39C kill 20µM
Cc1ccc(C(=O)N2CCc3cc(CNC(=O)c4ccnn4C)ccc32)cc1	none (no result: Luciferase inh)
CSc1ccc(CCNC(=O)c2ccc3c(c2)nc2n3CCCCC2)cc1	none (no result: Luciferase inh)
O=C(c1ccco1)n1c(=S)nc2ccccn21	Luciferase inh 5µM
CCc1nnc(NC(=O)CSc2nnc(CNc3ccc(Cl)cc3)o2)s1	none
Cc1ccc(S(=O)(=O)c2c(Nc3ccc(C)c(C)c3)sc(C(=O)c3ccc4c(c3)OCO4)c2N)cc1	none (no result: Luciferase inh)
CCc1ccc(C2CC(=O)c3c([nH]c(C(=O)OCCOc4ccccc4)c3C)C2)cc1 (centres undefined)	p53ts 32C tox inconclusive, p53ts 39C kill 13µM (no result: Luciferase inh)
CCc1ccc2occ(CC(=O)Nc3ccc(OC)c(Cl)c3)c2c1	p53ts 39C kill inconclusive (no result: Luciferase inh)
COc1ccc(NC(=O)c2c(C)oc3ccc(O)c(CN4CCC(C)CC4)c23)cc1Cl	p53ts 39C kill 31.6µM (no result: Luciferase inh)
Cc1ccnc(NC(c2cccc(O)c2)c2ccc3ccc(C)nc3c2O)c1 (centres undefined)	none (no result: Luciferase inh)
